Measured values from ChEMBL document CHEMBL3433997, “St. Jude Leishmania screening dataset” (2016).

Tests used:
Format in all cases: functional
[1] = target: Solute carrier family 2, facilitated glucose transporter member 1 (Homo sapiens) (UniProt P11166); assay: ST_JUDE_LEISH: Cytotoxicity at 2uM final concentration against transgenic Leishmania Mexicana promastigotes LmGLUT1 that are glucose transport deficient and complemented with the human glucose transporter GLUT1. Activity is measured by DNA content using SYBR green in vitro
[2] = target: Hexose transporter 1 (Plasmodium falciparum) (UniProt O97467); assay: ST_JUDE_LEISH: Cytotoxicity at 2uM final concentration against transgenic Leishmania Mexicana promastigotes LmPfHT that are glucose transport deficient and complemented with the Plasmodium falciparum hexose transporter. Activity is measured by DNA content using SYBR green in vitro
[3] = target: Glucose transporter (Leishmania mexicana) (UniProt O61059); assay: ST_JUDE_LEISH: Cytotoxicity at 2uM final concentration against transgenic Leishmania Mexicana promastigotes LmGT2 that are glucose transport deficient and complemented with the L. Mexicana glucose transporter 2. Activity is measured by DNA content using SYBR green in vitro

Solute carrier family 2, facilitated glucose transporter member 1 (Homo sapiens), sequence (P11166 whole entry): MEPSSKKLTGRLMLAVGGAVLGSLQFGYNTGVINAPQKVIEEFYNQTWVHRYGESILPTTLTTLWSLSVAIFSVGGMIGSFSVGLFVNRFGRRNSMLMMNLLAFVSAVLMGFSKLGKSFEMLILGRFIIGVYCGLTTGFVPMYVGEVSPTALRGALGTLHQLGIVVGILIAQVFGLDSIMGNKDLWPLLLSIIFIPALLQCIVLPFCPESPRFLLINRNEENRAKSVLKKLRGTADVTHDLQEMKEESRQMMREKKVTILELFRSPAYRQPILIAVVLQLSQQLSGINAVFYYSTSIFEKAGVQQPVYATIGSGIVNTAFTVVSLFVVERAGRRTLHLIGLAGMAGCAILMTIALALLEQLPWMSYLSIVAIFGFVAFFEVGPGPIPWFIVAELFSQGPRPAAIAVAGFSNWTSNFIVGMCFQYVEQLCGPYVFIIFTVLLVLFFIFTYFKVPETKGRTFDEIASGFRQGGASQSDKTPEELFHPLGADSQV

| SMILES | inhibition [1] [%] | inhibition [2] [%] | inhibition [3] [%] |
| --- | --- | --- | --- |
| O=C(Cc1ccc(NC(=O)c2ccc(O)c(-c3cccc([N+](=O)[O-])c3)c2)cc1)NCCN1CCCCC1 | -0.19 | -1.26 | -0.03 |
| CCN(CCCN1CCCCC1)c1nc(C)cc(Nc2ccc(Cl)cc2)n1 | 0.5 | -0.38 | 1.1 |
| COc1ccc(CNCc2ccc(F)cc2)cc1-c1cccc(S(=O)(=O)NCCN2CCCC2)c1 | 0.82 | 0.14 | 1.01 |
| Cc1cc(CNCCCCCCNCc2ccc(Cl)cc2)ccc1O | 9.89 | 7.77 | 9.18 |
| CCn1c(-c2nonc2N)nc2c(-c3ccccc3)ncc(OCCCCNCCc3ncc[nH]3)c21 | -0.2 | -0.76 | -0.64 |
| COc1ccc(-c2cccc(NC(=O)c3cccc(Cl)c3)c2)cc1CN1CCC(O)CC1 | 8.59 | 6.33 | 5.34 |
| CNC(=O)c1cnc(Nc2ccc(N3CCN(C)CC3)c(C)c2)nc1NC | -0.78 | -3.69 | 3.79 |
| CSc1nnc2n(Cc3ccccc3)c(=O)c3c(n12)-c1ccccc1CC31CCCCC1 | 2.53 | 0.86 | 0.02 |
| O=C1CCCN1CCCNCc1ccc(-c2ccc(-c3nc4cc(C(F)(F)F)ccc4[nH]3)s2)cc1 | 4.04 | 1.98 | 3.27 |
| COc1ccc(Cn2c(=O)[nH]c3cc(C(=O)NC4CCN(Cc5ccccc5)CC4)ccc3c2=O)cc1 | 2.2 | 0.63 | 2.59 |
| CCCc1cc(=O)[nH]c(-n2nc(C)cc2NC(=O)C(CC)c2ccccc2)n1 (stereo unspecified) | 35 | 38.3 | 4.69 |
| COc1ccc2nccc([C@@H](O)CN3CCC(NCc4ccc(OC)c(NC=O)c4)CC3)c2c1 | 3.28 | 4.05 | 2.18 |
| Fc1ccccc1C=NN=c1cc[nH]c2ccc(C(F)(F)F)cc12 | 3.03 | 3.13 | 2.13 |
| Cc1c(F)cc(C(=O)NC2CC2)cc1-c1ccc2c(cnn2S(=O)(=O)c2ccc(Cl)s2)c1 | 3.04 | 1.53 | 0.9 |
| CCCC(C)c1ccc(N2C(N)=NC(N)=NC2(C)C)cc1 (stereo unspecified) | 2.85 | 2.75 | 0 |
| O=C(Nc1ccc(C(F)(F)F)cc1)Nc1cccc([N+](=O)[O-])c1 | 2.81 | 2.48 | 3.51 |
| O=c1[nH]nc(-c2ccc(N3CCCC3)c([N+](=O)[O-])c2)c2ccccc12 | 2.71 | 3.31 | 4.21 |
